Screening results deposited in PubChem by National Center for Advancing Translational Sciences (NCATS).
FLuc inh – Firefly luciferase inhibition profiling of diverse chemical library using quantitative high-throughput screening; Potency, µM (titrated, usually from 115 µM), hits mostly inhibitors; 2.5% of 76,000 active; Luciferin 4-monooxygenase (Photinus pyralis), P08659; purified P. pyralis luciferase, luminescence, biochemical; also: nearly all actives have a fitted effect of over 65% in size
Target sequence (P08659 whole entry, looked up): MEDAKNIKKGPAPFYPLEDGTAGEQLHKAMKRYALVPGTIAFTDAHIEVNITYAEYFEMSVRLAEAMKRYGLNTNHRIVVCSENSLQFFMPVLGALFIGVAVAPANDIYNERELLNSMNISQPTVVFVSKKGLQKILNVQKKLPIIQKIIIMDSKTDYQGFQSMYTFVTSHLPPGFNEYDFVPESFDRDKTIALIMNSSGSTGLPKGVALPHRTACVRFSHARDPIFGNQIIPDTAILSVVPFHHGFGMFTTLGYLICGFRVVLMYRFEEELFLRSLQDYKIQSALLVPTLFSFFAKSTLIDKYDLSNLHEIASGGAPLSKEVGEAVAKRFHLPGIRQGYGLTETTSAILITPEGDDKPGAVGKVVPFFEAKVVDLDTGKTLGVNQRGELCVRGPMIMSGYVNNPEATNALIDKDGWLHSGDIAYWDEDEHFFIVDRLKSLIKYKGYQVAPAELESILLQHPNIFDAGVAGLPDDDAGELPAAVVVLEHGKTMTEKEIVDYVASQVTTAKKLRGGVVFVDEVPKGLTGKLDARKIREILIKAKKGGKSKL
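Inhibitors were tested against purified firefly luciferase in a biochemical, low-substrate format (both substrates at 10uM) and luminescence measured with a CCD imager.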
hNpr1 antagonist – Natriuretic polypeptide receptor (hNpr1) antagonism - Primary qHTS; Atrial natriuretic peptide receptor 1 (Homo sapiens), P16066; HEK293 hNpr1 GloSensor cGMP, ANP-stimulated luminescence; Potency, µM (titrated, usually from 46.3 µM), most hits filed as inhibitors; 1.6% of 76,000 active; AID 1347048, 2019; calls by dose curve; also: nearly all actives have a fitted effect of over 60% in size
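HEK293 cells stably expressing human Npr1 and cGMP GloSensor pGS-40F, loaded 2 h with 2% GloSensor reagent, given compound 30 min at room temperature. Luminescence read before and 20 min after 0.1 nM hNppA.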
3T3 cytotox – Cytotoxic Profiling in NIH 3T3 Cell Line of Diverse Libraries Using Quantitative High-Throughput Screening; AID 1345082, 2018; 4.3% of 94,000 active; NIH 3T3 viability, CellTiter-Glo ATP luminescence, 48-72 h; Potency, µM (series often up to 96.7 µM), usual class: inhibitors; also: nearly all actives have a fitted effect of over 55% in size
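NIH 3T3 cells at 400 cells/well received 23 nL of compound by pintool and were incubated 48 or 72 h at 37 °C. Viability was read as ATP-coupled CellTiter-Glo luminescence.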
GPT2 inh – Primary qHTS assay for inhibitors of Glutamate pyruvate transaminase 2 (GPT2); Recombinant GPT2, coupled pyruvate oxidase/HRP Amplex Red fluorescence; Potency, µM (doses to about 57.7 µM), hits mostly inhibitors; 0.25% of 100,000 active; also: nearly all actives have a fitted effect of over 60% in size
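Fluorescence of coupled pyruvate oxidase/HRP/Amplex Red system (50uM Amplex, 30 min, dark) reports pyruvate formed by GPT2. Enzyme reaction: 10ng/uL GPT2, 2mM L-alanine, 250uM a-KG, 30 min room temperature, pH 7.5; 50uM AOA control.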
HEK293 tox – Cytotoxic Profiling in HEK 293 Cell Line of Diverse Libraries Using Quantitative High-Throughput Screening | AID 1345083, 2018 | 6.6% of 94,000 active | HEK 293 viability, ATP luminescence (CellTiter-Glo), 48-72 h | Potency, µM (doses to about 115 µM), hits mostly inhibitors; also: nearly all actives have a fitted effect of over 60% in size
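Read-out: CellTiter-Glo ATP luminescence. Cells: HEK 293, 250 cells/well. Exposure: 48 or 72 hr, 37 degree Celsius.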
Each line names hits and unclear results; the compound was inactive in the other large screens. Only some compounds are listed: those with a hit (about 10% of all), similar ones and a draw of the others. Unless noted, calls follow the shape of the dose curve; as a rule, active = well fitted curve in the direction sought with a large enough effect; inconclusive = small, poorly fitted or top-dose-only effect, or another doubt; inactive = no such curve, though single readings can be large; an effect the other way counts as inactive or inconclusive.

CC(=O)N1CCN(C(=O)C[C@@H]2C[C@@H](C(C)C)[C@H](CNC(=O)c3cncnc3)C=C2C)CC1	none
CNC(=O)c1cc(C2CC2)nc2onc(C3CCN(C(=O)C4CCCC4)CC3)c12	none (no result: FLuc inh, hNpr1 antagonist, GPT2 inh)
COc1ccc(CN2Cc3cc(NC(=O)c4ccc(F)cc4)ccc3OC(C)C2=O)c(OC)c1 (configuration not stated)	HEK293 tox inconclusive
O=C(c1cc(-c2cccc(C(F)(F)F)c2)c2nncn2n1)N1CCC(c2ccccc2)CC1	3T3 cytotox inconclusive, HEK293 tox 25µM (no result: FLuc inh, hNpr1 antagonist)
CN(Cc1ccc(-c2ccccc2)cc1)Cc1ccnn1C	FLuc inh inconclusive, hNpr1 antagonist 20µM, 3T3 cytotox inconclusive, HEK293 tox 25.1µM
Cc1noc(C)c1-c1cc2c(cc(C)n2C)c(NC2CCN(C)CC2)n1	3T3 cytotox inconclusive, HEK293 tox inconclusive
COc1cc(C(=O)NC2CCN(c3cc(-c4ccc(Cl)cc4)[nH]n3)C2)cc(OC)c1OC (configuration not stated)	3T3 cytotox inconclusive, GPT2 inh inconclusive, HEK293 tox inconclusive
Cc1ccc(C(=O)N2CCC(C(=O)N3CCC(c4ccccc4)CC3)CC2)cc1	3T3 cytotox inconclusive, HEK293 tox inconclusive (no result: FLuc inh, hNpr1 antagonist)
Cn1nc(-c2ccncc2)cc1NC(=O)c1ccc(C(F)(F)F)cc1	3T3 cytotox inconclusive, HEK293 tox 11.2µM (no result: FLuc inh, hNpr1 antagonist)
CCCCc1ncc(-c2c(-c3ccccc3)ncn2CCC2CCCN2C)[nH]1 (configuration not stated)	HEK293 tox inconclusive
COc1ccc(-c2cc(C[C@H]3CNCC[C@H]3CC(=O)NCc3ccc(OC)c(OC)c3)no2)cc1	3T3 cytotox inconclusive
COc1cccc(CNC(=O)C2CCCN(Cc3cccc(-c4ccccc4OC)c3)C2)c1 (configuration not stated)	3T3 cytotox inconclusive, HEK293 tox inconclusive (no result: FLuc inh, hNpr1 antagonist)
Cn1ccc2c(C(=O)NCc3cccnc3)nc(-c3ccc(CO)cc3)cc21	3T3 cytotox 45µM
OCC1(CCCc2ccccc2)CCN(Cc2ccc(-n3cccn3)cc2)CC1	hNpr1 antagonist inconclusive, 3T3 cytotox 40µM, HEK293 tox inconclusive
Cc1oc(-c2ccc(OC(C)C)cc2)nc1Cn1ccn2nc3c(c2c1=O)CCCC3	3T3 cytotox inconclusive, HEK293 tox 8.91µM
CC(=O)N1CCC(c2nn(-c3ccc(F)cc3)c(=O)[nH]2)CC1	none
O=C(NCc1ccccn1)c1nc2sccn2c1-c1ccncc1	none (no result: FLuc inh, hNpr1 antagonist)
Cc1ccc(C)c(NC(=O)Cn2c(N3CCC(C)CC3)nc(C)cc2=O)c1	3T3 cytotox inconclusive, HEK293 tox 28µM
CS(=O)(=O)N1CCC(OC2CCN(C(=O)Nc3ccc4c(c3)OCCO4)CC2)CC1	FLuc inh 35µM
O=C(NCc1ccc(F)c(F)c1)c1ccc2nc(-c3ccncc3)oc2c1	HEK293 tox inconclusive (no result: FLuc inh, hNpr1 antagonist)
O=C(C1CCCC1)N1CCN(Cc2ccccc2-c2cccnc2)CC1	3T3 cytotox inconclusive, HEK293 tox 50µM (no result: FLuc inh, hNpr1 antagonist)
N#Cc1cccc(OCc2nc3c(n2Cc2ccccc2)C(=O)N(Cc2ccccc2F)CCN3)c1	3T3 cytotox 28µM, HEK293 tox inconclusive
CC(C)CNC(=O)N1CC(Oc2ccc(-c3nc(-c4ccccc4)no3)cc2)C1	hNpr1 antagonist 0.5µM, HEK293 tox inconclusive
Cc1ccc(N2CCC(NC(=O)Cc3ccccc3Cl)C2=O)cc1 (configuration not stated)	none
O=C(NCCC1=CCCCC1)c1ccc(Cn2ccn3nc4c(c3c2=O)CCCC4)cc1	3T3 cytotox inconclusive, HEK293 tox 39.8µM
CC(C)c1nc2c(c(-c3ccc(O)cc3)n1)CCN(C(=O)c1ccccc1F)CC2	none (no result: FLuc inh, hNpr1 antagonist)
Cc1cc(C)n(CCCNC(=O)c2cc(COc3ccc4sc(C)nc4c3)on2)n1	none
Cc1cccc(OCC(=O)N2CCC(c3n[nH]c(=O)n3Cc3ccc(F)cc3)CC2)c1	3T3 cytotox 20µM
O=C1c2ccccc2-[n+]2ccc3c([nH]c4ccccc43)c21	GPT2 inh 0.273µM (no result: FLuc inh, hNpr1 antagonist, 3T3 cytotox, HEK293 tox)
C#CCNC(=O)c1cc(-c2ccc([S+](C)(=O)[O-])cc2)c2cccn2n1	3T3 cytotox inconclusive, HEK293 tox inconclusive (no result: FLuc inh, hNpr1 antagonist)
COCc1ccc2c(c1)c(OC(C)(C)C(=O)NCCCn1ccnc1)nn2Cc1ccccc1	3T3 cytotox 22.4µM
O=C(Nc1ccc2c(N3CCOCC3)ncnc2c1)c1ccc(Br)o1	3T3 cytotox inconclusive, HEK293 tox 40µM
CCCN(C)c1nccnc1OC1CCN(C(=O)c2ccoc2)C1 (configuration not stated)	FLuc inh 14.1µM, HEK293 tox inconclusive
COc1ccc(-c2cccc(C(=O)N3CCC(C#N)CC3)c2)nn1	HEK293 tox inconclusive (no result: FLuc inh, hNpr1 antagonist, GPT2 inh)
COc1ccccc1Nc1ccnc(N2CCN(C(=O)c3ccccc3Cl)CC2)n1	3T3 cytotox 39.8µM, HEK293 tox inconclusive (no result: FLuc inh, hNpr1 antagonist)
O=C(c1cccc(Cl)c1)N1CCC(C(=O)N2CCC(c3nc4ncccc4[nH]3)CC2)C1 (configuration not stated)	none (no result: FLuc inh, hNpr1 antagonist)
CC(C)CN1C(=O)c2cccn2CC1CNC(=O)c1nn(C)c2ccccc12 (configuration not stated)	HEK293 tox inconclusive (no result: FLuc inh, hNpr1 antagonist)
COC(=O)[C@H](Cc1ccc(OC)cc1)NC(=O)[C@H]1CN(C(=O)c2cccnc2)CCN1S(C)(=O)=O	none
COc1ccc(CN2CCC3(Cc4ccccc4NC3=O)C2)cc1 (configuration not stated)	3T3 cytotox inconclusive, HEK293 tox inconclusive
C[S+](=O)([O-])c1ccc(-c2nnc3ccc(C(=O)NCc4ccc(Cl)cc4)cn23)cc1	3T3 cytotox inconclusive (no result: FLuc inh, hNpr1 antagonist)
CCCCCC(=O)N1CCC(=O)N(CCOC)C[C@H]2COc3ccc(C)cc3[C@H]21	3T3 cytotox inconclusive (no result: FLuc inh, hNpr1 antagonist, GPT2 inh)
CC1Oc2ccc(NC(=O)c3ccccc3Cl)cc2CN(Cc2ccccc2F)C1=O (configuration not stated)	3T3 cytotox inconclusive, GPT2 inh inconclusive, HEK293 tox inconclusive
CC1=NS(=O)(=O)N(C)C=C1C(=O)OCc1nc(-c2ccc(Cl)cc2)no1	FLuc inh inconclusive, hNpr1 antagonist 10µM, HEK293 tox inconclusive
CNC(=O)c1nc2sccn2c1-c1ccc(C(F)(F)F)cc1	3T3 cytotox inconclusive, HEK293 tox inconclusive (no result: FLuc inh, hNpr1 antagonist)
C1=C(c2cc(-c3ccncc3)cn3cncc23)CCOC1	3T3 cytotox 25µM, HEK293 tox 100µM
